Experimental data reported in PubChem BioAssay AID1626 (SRMLSC, 2009).
About 2,000 (0.91%) of roughly 220,000 compounds were called active. About 2% were inconclusive and are not listed. No stated cut-off is given here; in the data, inconclusive means inhibition above about 80% without an active follow-up result; inactive means below that; test concentration not stated here. Not all results are given here. Entries with a potency or affinity are not part of this list.

Assay: M. tuberculosis H37Rv growth inhibitors, H37Rv strain (AID 1626);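 further: bacteria incubated seven days before Alamar blue readout; 0% = bacteria only wells and 100% = bacteria with antibiotic wells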
Details: stronger effect = higher value, concentration not given here

Row | Compound | inhibition
1 | Cc1nc2nc(SCC(=O)C(C)(C)C)[nH]c2cc1Br | -3.7% (inactive)
2 | CC(C)(C)c1cc(NC(=O)c2cccc([N+](=O)[O-])c2)no1 | 4.63% (inactive)
3 | CC1(c2nnc(-c3ccccc3)o2)CC(c2ccc(F)cc2)=NO1 (stereo unspecified) | -2.41% (inactive)
4 | COC(=O)c1ccc(N=c2sc(C(=O)OC)cc(=O)n2C)cc1 | 7.67% (inactive)
5 | CCOC(=O)c1ccc(N=c2sc(C(=O)OC)cc(=O)n2-c2ccc(C(=O)OCC)cc2)cc1 | 63.5% (inactive)
6 | COc1c(F)c(F)c(C(=O)O)c(Nc2cc(C)cc(C)c2)c1F | -9.39% (inactive)
7 | O=c1cc(-c2ccc(F)cc2)oc2ccccc12 | -4.83% (inactive)
8 | O=c1cc(-c2ccccc2F)oc2ccccc12 | -6.27% (inactive)
9 | N#Cc1cccc(NC(=O)CC2CCCCC2)c1 | 1.61% (inactive)
10 | Cc1ccc(N2C(=O)NC(=O)/C(=C\c3ccc(N4CCOCC4)cc3)C2=O)cc1 | -2.37% (inactive)
11 | CS(=O)(=O)N1CCn2c1nc1ccccc12 | -12.2% (inactive)
12 | CC1=C(C#N)C(c2cccnc2)C2=C(CC(c3ccc(Cl)cc3)CC2=O)N1 (stereo unspecified) | 5.84% (inactive)
13 | COc1ccc(C2C(C#N)=C(C)NC3=C2C(=O)CC(C)(C)C3)cc1 (stereo unspecified) | 6.62% (inactive)
14 | COC(=O)C1=C(C(=O)OC)[C@@H]2N(Cc3ccccc3)c3ccccc3[C@@]23C[C@@H](C(=O)OC)N(C(=O)NC2CCCCC2)C3=N1 | -1.86% (inactive)
15 | CC(=O)c1ccc(NC(=O)C2CC(=O)N(Cc3ccccc3)C2)cc1 (stereo unspecified) | -1.96% (inactive)
16 | CCOc1nc(-c2ccc(Cl)cc2)nc2ccccc12 | -0.59% (inactive)
17 | O=C(CCl)N(c1ccc(Cl)cc1)c1c[nH]c2ccccc12 | 75.3% (inactive)
18 | CC(=O)N(c1ccc(Cl)cc1)c1c[nH]c2ccccc12 | -5.95% (inactive)
19 | O=C(CCl)N(Cc1ccccc1)c1ccccc1 | 77.7% (inactive)
20 | O=C(N(c1ccccc1)c1ccccc1)N(c1ccccc1)c1ccccc1 | -4.02% (inactive)
21 | CCn1cc(-c2cc(C(F)(F)F)n3nc(C(=O)O)cc3n2)c(C)n1 | -10.8% (inactive)
22 | COc1ccc(C)cc1NC(=O)C1CCCCC1C(=O)O (stereo unspecified) | -8.21% (inactive)
23 | CCOC(=O)C(NCc1ccc(F)cc1)(NC(=O)c1ccccc1)C(F)(F)F (stereo unspecified) | -7.14% (inactive)
24 | CCc1ccc(NCc2cc3c(C)nn(-c4ccccc4)c3[nH]c2=O)cc1 | 26% (inactive)

Row | Compound | inhibition
25 | CCOc1cccc(NCc2cc3c(C(C)(C)C)nn(-c4ccccc4)c3[nH]c2=O)c1 | 70.7% (inactive)
26 | CC(C)(C)c1nn(-c2ccccc2)c2[nH]c(=O)c(CNc3ccc4c(c3)OCCO4)cc12 | 4.42% (inactive)
27 | Cc1nn(-c2ccccc2)c2[nH]c(=O)c(CNCCN3CCOCC3)cc12 | 3.32% (inactive)
28 | COc1cccc(NCc2cc3c(C(C)(C)C)nn(-c4ccccc4)c3[nH]c2=O)c1 | -5.67% (inactive)
29 | Cc1nn(-c2ccccc2)c2[nH]c(=O)c(CNCc3ccc4c(c3)OCO4)cc12 | -1.83% (inactive)
30 | Cn1c(O)c(N=NC(=O)c2ccccc2O)c2ccccc21 | -0.85% (inactive)
31 | Cc1cc(C2(c3ccc(O)c(C)c3)OC(=O)c3ccccc32)ccc1O | -1.73% (inactive)
32 | CC/C(C)=C1\SC(N2CCOCC2)=NC1=O | 1.74% (inactive)
33 | Cc1cc(C)nc(N2CCC(C(=O)NCc3ccccc3F)CC2)n1 | -8.28% (inactive)
34 | O=C(Nc1ccn(-c2ccccc2)n1)c1ccccc1Br | 1.33% (inactive)
35 | CC(=O)Nc1ccn(-c2ccccc2)n1 | 0.92% (inactive)
36 | CC(C)(C)C1CCc2sc(-c3nnc(CCl)o3)cc2C1 (stereo unspecified) | 43.6% (inactive)
37 | COc1cc2[nH]c(=O)n3nc(-c4ccccc4)nc3c2cc1OC | -2.98% (inactive)
38 | Cc1nc2ccc(Cl)cc2nc1C | -12.2% (inactive)
39 | Cc1nc(N)nc(Cl)c1Cc1ccc(Cl)cc1 | 3.47% (inactive)
40 | COC(=O)/C(C#N)=C/c1c[nH]c2ccccc12 | 7.57% (inactive)
41 | CCCCCn1c(=O)c(C(=O)Nc2ccccc2S(N)(=O)=O)c(O)c2ccccc21 | 6.87% (inactive)
42 | CCCCn1c(=O)c(C(=O)Nc2ccsc2C(=O)OC)c(O)c2ccccc21 | 1.97% (inactive)
43 | CCCCn1c(=O)c(C(=O)Nc2ccccc2)c(O)c2ccccc21 | -1.05% (inactive)
44 | CCCCCCn1c(=O)c(C(=O)Nc2c(C)n(C)n(-c3ccccc3)c2=O)c(O)c2ccccc21 | -5.05% (inactive)
45 | CCN(CC)S(=O)(=O)c1cc(C(=O)OCC(=O)NC(=O)c2cccn2C)ccc1C | -5.23% (inactive)
46 | O=C(CCNc1ccc(F)cc1)c1cc2ccccc2o1 | -9.46% (inactive)
47 | Cn1cc(Br)c(C(=O)NNC(=O)c2ccc(Br)cc2)n1 | 6.79% (inactive)
48 | CCN(CC)c1ccc2c(c1)C(=O)N(C)C2=O | 7.2% (inactive)

Row | Compound | inhibition
49 | CCN(CC)c1ccc(NC(=O)CCCCCN2C(=O)c3ccccc3C2=O)cc1 | -10.5% (inactive)
50 | O=C(Nc1ccc2oc(-c3ccccc3Cl)nc2c1)c1cncc(Br)c1 | -3.07% (inactive)
51 | Brc1ccc(-c2csc(/N=C/N3CCCC3)n2)cc1 | 64.4% (inactive)
52 | CN(C)/C=N/c1nc(-c2ccc3c(c2)OCO3)cs1 | -11.6% (inactive)
53 | COc1ccc(CNC(=O)C2C3C=CC4(CN(Cc5cccnc5)C(=O)C24)O3)cc1 (stereo unspecified) | -7.2% (inactive)
54 | COc1ccc(NC(=O)C(=O)N/N=C(\C)CC(=O)Nc2ccccn2)c(OC)c1 | -16.2% (inactive)
55 | NS(=O)(=O)c1ccc(NC(=O)CCC2CCCCC2)cc1 | -3.12% (inactive)
56 | CC1CCN(C(=O)CCc2ccc(Oc3cc([N+](=O)[O-])cc([N+](=O)[O-])c3)cc2)CC1 | 71.9% (inactive)
57 | O=C(CCc1ccc(Oc2cc([N+](=O)[O-])cc([N+](=O)[O-])c2)cc1)N1CCCCC1 | 3.78% (inactive)
58 | CC1(C)S/C(=N/N=C/c2ccco2)NC1=O | 3.45% (inactive)
59 | CCOc1ccc(-n2c(N)c(C(=O)N3CCN(C)CC3)sc2=S)cc1 | 2.86% (inactive)
60 | CN(C)S(=O)(=O)N1CCN(c2ccc([N+](=O)[O-])c(N3CCOCC3)c2)CC1 | 6.14% (inactive)
61 | Cc1c(O)ccc(-c2n[nH]c(C(=O)O)c2-c2nc3ccccc3s2)c1O | -16.8% (inactive)
62 | O=C(CC(Sc1n[nH]c(-c2ccccc2)n1)c1ccccc1)NCc1ccccc1 (stereo unspecified) | -4.33% (inactive)
63 | O=C(NCc1c(F)cccc1F)c1cc(COc2c(F)cccc2F)on1 | 4.13% (inactive)
64 | COC(=O)OCC12CCC(O1)C1(C)C(=O)OCC21 (stereo unspecified) | 2.41% (inactive)
65 | COC(/C=C/Nc1ccc(Br)cc1)=C(C#N)C#N | -3.61% (inactive)
66 | CC1CCN(CCC(=O)NN)CC1 | 1.23% (inactive)
67 | CCOC(=O)/C(C#N)=N/Nc1ccccc1OC | 12.6% (inactive)
68 | Nc1nc(Cl)cc(N2CCC(c3cc(-c4ccc(Cl)cc4Cl)n[nH]3)CC2)n1 | 8.57% (inactive)
69 | COc1ccc(-c2cc(C3CCN(c4cc(Cl)nc(N)n4)CC3)[nH]n2)cc1 | 4.7% (inactive)
70 | O=c1c2c3c(sc2nc2n1N=C(c1cccs1)CS2)CCCC3 | 3.06% (inactive)
71 | CC(=O)Nc1ccc(S(=O)(=O)N2CCN(CCN3CCOCC3)CC2)cc1Cl | -2.42% (inactive)
72 | O=C(Nc1nc2ccc(F)cc2s1)c1cccs1 | -2.98% (inactive)

Row | Compound | inhibition
73 | O=C(Nc1nc(-c2cc(F)ccc2F)cs1)C1=NN(c2ccccc2)C(=O)CC1 | 8.23% (inactive)
74 | Cc1onc(-c2ccccc2)c1C(=O)Nc1nc(-c2cc(F)ccc2F)cs1 | -3.02% (inactive)
75 | O=C(NNc1nc2c(F)cc(F)cc2s1)c1ccccc1 | 6.46% (inactive)
76 | O=C(CCc1ccccc1)Nc1nc2c(F)cc(F)cc2s1 | 12.2% (inactive)
77 | O=C(Nc1nc2ccccc2s1)c1ccc(F)cc1 | 2.23% (inactive)
78 | S=C(NCC1CCCO1)Nc1ccccc1Cl (stereo unspecified) | -6.63% (inactive)
79 | CC(C)(C)C(O)(CC#CCN1CCCC1)c1ccccc1 (stereo unspecified) | -4.05% (inactive)
80 | O=C(NCC1OCCc2ccccc21)C1COc2ccccc2O1 (stereo unspecified) | 9.06% (inactive)
81 | Cc1cccc(NC(=O)C2(c3cccs3)CCOCC2)n1 | -3.03% (inactive)
82 | CCn1c(=O)cc(N2CCN(C(=O)c3ccco3)CC2)[nH]c1=O | 11.9% (inactive)
83 | O=C(COC(=O)C1CC1)Nc1ccc2[nH]c(=O)[nH]c2c1 | 1.3% (inactive)
84 | CCOC(=O)CSc1cc(C)nc2ccc(OC)cc12 | -0.58% (inactive)
85 | COC(=O)CSc1cc(C)nc2ccc(OC)cc12 | 10.7% (inactive)
86 | CCCCOC(=O)C1=C(C)Nc2ncnn2C1c1cccc(OC)c1 (stereo unspecified) | -2.89% (inactive)
87 | Cc1[nH]c2ccccc2c1/C=N/NC(=O)CNC(=O)c1ccccc1 | -7.99% (inactive)
88 | Cc1cc(C)n(CC(C)NCc2cn[nH]c2-c2ccc(C)c(C)c2)n1 (stereo unspecified) | 1.18% (inactive)
89 | CC1=C(/C=C/C(C)=C/C=C/C(C)=C/C(=O)O)C(C)(C)CCC1 | -5.32% (inactive)
90 | CC1=C(/C=C/C(C)=C/C=C/C(C)=C\C(=O)O)C(C)(C)CCC1 | -10.9% (inactive)
91 | CN(C)c1ccc(N=Nc2ccccc2C(=O)OCC(=O)NC2CCCC2)cc1 | 46% (inactive)
92 | CN(C)c1ccc(N=Nc2ccccc2C(=O)OCC(=O)N(C)C2CCCCC2)cc1 | 27.3% (inactive)
93 | Nc1cc(C(=O)c2cccs2)ccc1Cl | -7.59% (inactive)
94 | Cc1ncc([N+](=O)[O-])n1CC(=O)NC(C)(C)C | -1.73% (inactive)
95 | CC(=O)N/C(=C\c1ccc(F)cc1)C(=O)N(C)C | -5.54% (inactive)
96 | COc1ccc(N2CCN(C(CNC(=O)c3cccc(Cl)c3)c3cccnc3)CC2)cc1 (stereo unspecified) | -9.59% (inactive)
